FMDV inh – antivirals against foot and mouth disease virus; hit rate 1.2% among 410,000; Potency, µM (highest dose often 57.9 µM), for the others: at the highest dose activity change, negative = inhibition, most hits filed as inhibitors; AID 1159524; FMDV antiviral cell-based qHTS; calls by dose curve; tested in HEK293T cells; note: read-out not given here; nearly all actives have a fitted effect of over 45% in size
Marburg entry inh – inhibitors of Marburg virus binding or cell entry; Potency, µM (series often up to 37.8 µM), for the others: at the highest dose activity change, negative = inhibition, hits mostly inhibitors; hit rate 1.8% among 300,000; Marburg virus pseudotyped entry inhibition, cell reporter; calls by dose curve; tested in HEK293 cells
Vaccinia Venus – vaccinia inhibition (Venus reporter). Vaccinia virus Venus reporter expression, fluorescence. Potency, µM (titrated, usually from 36.5 µM), inactives show top-dose activity change, negative = inhibition, most hits filed as inhibitors. hit rate 0.46% among 330,000. AID 720580; calls by dose curve; tested in A549 cells; note: nearly all actives have a fitted effect of over 30% in size
HCV inhibitor – inhibitors of hepatitis C virus infection. Huh7.5.1 HCVcc-Cre infection, luciferase reporter, 44 h. Potency, µM (top dose mostly 41.8 µM), for inactives: top-dose activity change, negative = inhibition, actives largely listed as inhibitors. hit rate 3.4% among 340,000; active = well fitted inhibition curve with a large enough effect; inconclusive = small, poorly fitted or top-dose-only effect, or another doubt; inactive = no such curve, though single readings can be large or run the other way
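Whole-lifecycle infectious HCVcc-Cre system; cells 1,000/well, compound then virus (~0.5 moi) added 4 h after plating, 44 h culture. Luciferase read 15 sec following 15 min substrate incubation, room temp.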
Vaccinia mCherry – inhibitors of vaccinia virus infection (mCherry reporter signal). Vaccinia virus mCherry reporter infection, fluorescence. Potency, µM (series often up to 36.5 µM), without a hit: top-dose activity change, negative = inhibition, actives largely listed as inhibitors. hit rate 0.63% among 310,000; calls by dose curve; tested in A549 cells; note: nearly all actives have a fitted effect of over 35% in size
Lassa entry inh – Lassa virus entry inhibition; Lassa virus pseudotype entry inhibition, cell reporter; AID 540256; hit rate 1.2% among 300,000; Potency, µM (titrated, usually from 37.9 µM), without a hit: at the top dose activity change, negative = inhibition, hits mostly inhibitors; calls by dose curve; tested in HEK293 cells; note: nearly all actives have a fitted effect of over 50% in size
* hit, by the source's call; i = inactive; u = inconclusive; x = no result shown; [ ] = remark or other dose. The list is not random: actives were taken first. Their share in the collection is about 5.3%. % is set by controls: 0 for no effect and ±100 for the full control effect; potency is the fitted concentration of half-maximal effect.

SMILES	FMDV inh	Marburg entry inh	Vaccinia Venus	HCV inhibitor	Vaccinia mCherry	Lassa entry inh
Cc1noc(C)c1CSc1nc2sc3c(c2c(=O)n1C)CCCC3	-11%	u	x	u	x	5%
CC1CCCCC1NC(=O)CN1C(=O)NC(Cc2ccccc2)(Cc2ccccc2)C1=O (configuration not stated)	6%	13%	-7%	-15%	-9%	1%
COc1ccc(CCNC(=O)c2cnn(-c3nccc(-c4ccco4)n3)c2C)cc1	39%	x	-5%	x	-18%	x
CC(C)(C)Nc1nc(NCc2cccnc2)nc(N2CCOCC2)n1	-19%	14%	-10%	-17%	-1%	2%
Cn1ncc(S(=O)(=O)Cc2ccccc2)c(Br)c1=O	x	-18%	x	x	x	9.2µM*
Cc1ccc(C)c2c1c1ccccc1n2C	56%	7%[46.1 µM]	2%	u	-7%	-1%
Cc1ccc(C(=O)c2coc3c2C(=O)C(=O)c2ccccc2-3)cc1	x	u	3%	u	-11%	-26%
COc1ccc(CN(C)CC(O)COc2ccc(C(=O)c3ccccc3)cc2)c(OC)c1OC (configuration not stated)	-28%	u	-19%	u	i	u
COc1ccc(S(=O)(=O)Nc2ccc(Cc3ccncc3)cc2)cc1OC	-17%	1.4µM*	-30%	u	u	u
O=C(NC1CCCCCCC1)C1c2ccccc2C(=O)N1Cc1cccs1 (configuration not stated)	-14%	-47%	-15%	-2%	-22%	u
CC(=O)c1ccc(N2CCN(C(=O)c3cccc(Oc4ccccc4)c3)CC2)cc1	-21%	u	-24%	-29%	-12%	3.2µM*
O=C1C=C(Nc2cccnc2)c2ccccc2C1=O	u	u	10µM*	13µM*	u	u
COc1cccc(-c2cccc3c2NC(=O)C3(C)Cc2cccc(F)c2)c1 (configuration not stated)	35µM*	x	4%	x	7%	x
CC(C)(C)n1ncc2c(=O)n(CC(=O)OCc3ccccc3)cnc21	14µM*	u	-19%	12%	x	u
COc1cccc(NC(=O)c2ccc3c(c2)OCO3)c1	19%	x	x	0%	x	x
COc1cc(C)cc(C(=O)C=Cc2ccccc2)c1O	32µM*	u	-5%	-15%	-6%	-28%[46.1 µM]
Cn1cc(CN2CCCC(C(=O)Nc3cccc(-c4cc5ccccc5[nH]4)c3)C2)cn1 (configuration not stated)	u	u	u	7.1µM*	u	u
CCN(CC)S(=O)(=O)c1cc(NC(=O)CNc2cccc(S(=O)(=O)N3CCCC3)c2)ccc1C	u	u	u	0.56µM*	-26%	u
CN(C)CCNC(=O)/C(=C/c1ccc(-c2ccc(Cl)cc2)o1)NC(=O)c1ccccc1	u	12µM*	u	10µM*	-4%	u
CCOc1ccc(C(=O)OC(C)CN2CCN(C)CC2)cc1 (configuration not stated)	11%	-2%	-6%	1.8µM*	-2%	-6%
CCCOc1ccc(-c2nnc(-c3cccs3)o2)cc1	0%	-1%[46.1 µM]	39%	1%	x	2µM*
CN1CCN(c2ccc(Nc3ccnc4cc(Cl)ccc34)cc2)CC1	-15%	u	u	u	u	2.5µM*
CN(C)CCCNC(=O)/C(=C\c1ccc(-c2cccc([N+](=O)[O-])c2)o1)NC(=O)c1ccccc1	-22%	u	-3%	u	u	-26%
COc1cc(CNc2ncnc3c2ncn3[C@H]2CN(Cc3ccc(-c4ccccc4)cc3)C[C@@H](CO)O2)cc(OC)c1OC	u	x	u	x	13µM*	x
CCOc1ccc(OCC)c(NS(=O)(=O)c2cc(Br)cc3c2N(C(C)=O)C(C)C3)c1 (configuration not stated)	50%	7%[46.1 µM]	-4%	x	-15%	7%[46.1 µM]
SMILES	FMDV inh	Marburg entry inh	Vaccinia Venus	HCV inhibitor	Vaccinia mCherry	Lassa entry inh
Cc1coc2c1C(=O)C(=O)c1c-2ccc2c(C)cccc12	u	x	7.1µM*	3%	u	x
O=C1CCCc2cc3c(cc21)CC1(C3)Cc2cc3c(cc2C1)C(=O)CCC3	u	x	u	11µM*	-10%	x
CCOC(=O)c1ccc(NC(=O)c2nc[nH]c2C(=O)N[C@@H](Cc2ccccc2)C(=O)OC(C)(C)C)cc1	u	-1%	u	49%	13µM*	x
CN(CC(=O)Nc1c(Cl)cccc1Cl)C(=O)Cc1ccsc1	-9%	7%	-8%	13%	-20%	-10%
CN(C1CCCCC1)S(=O)(=O)c1ccc2c(c1)c(=O)c(C(=O)N1CCN(c3ccccc3)CC1)cn2C	-6%	u	5%	x	-10%	8%[46.1 µM]
COc1cc2c(NC3CCN(C)CC3)nc(N3CCCN(C)CC3)nc2cc1OCCCCC(N)=O	x	x	-15%	x	-18%	x
CN(C)c1ccc(/C=C/c2c([N+](=O)[O-])c(=O)n(C)c(=O)n2C)cc1	10%	x	x	-1%	x	x
Cc1ccc(-c2ccc(CN3C(C(C)C)C(=O)N(Cc4cn(CC5CCCCC5)nn4)CCS3(=O)=O)cc2)cc1 (configuration not stated)	-22%	x	u	x	-10%	u
Cc1ccc(Sc2ccc(N3CCCC(C(=O)Nc4ccc(F)cc4F)C3)nn2)cc1 (configuration not stated)	-14%	u	6%	x	-6%	0.89µM*
O=C(O)c1ccc(-n2ncc(Cl)c(Cl)c2=O)cc1	u	x	-14%	x	0%	x
CC(=O)c1cccc(NC(=O)c2ccc(-c3ccccc3[N+](=O)[O-])o2)c1	-60%	4.6µM*	-17%	u	-25%	u
c1ccc(CNCc2ccco2)cc1	-13%	x	x	16%	x	x
CC(=O)c1cc2c(cc1NC(=O)CCC1CCCC1)OCO2	x	3%	x	u	x	10%
Cc1c(Cl)cccc1NC(=O)CSc1nncn1-c1ccccn1	-11%	u	9%	2%	-5%	-4%[46.1 µM]
COc1ccccc1OCCn1cc(C(=O)c2ccco2)c2ccccc21	25µM*	u	-26%	u	u	-21%
CCc1ccc(O)c(C(=O)c2cnc3cc(-c4ccc(C)cc4)nn3c2)c1	-3%	10%[46.1 µM]	6%	x	4%	u
COC(=O)C1CCN(Cc2ccc3c(c2)CN(C(=O)c2cc4ccccc4n2C)CCO3)CC1	u	x	-5%	x	-12%	x
COc1ccc(Nc2c3c(nc4ccccc24)CCC3)cc1	u	8.9µM*	u	u	u	u
CCOC(=O)COc1ccc2ccccc2c1/C=C/[N+](=O)[O-]	13µM*	4.5µM*	-8%	u	-18%	u
Nc1c(C(=O)N2CCCC2)sc2nc(-c3ccccc3)ccc12	22%	u	-10%	-12%	-18%	0%[46.1 µM]
CCc1ccc(OC)c(S(=O)(=O)Nc2ccc(Cc3ccncc3)cc2)c1	19%	u	-18%	8.9µM*	u	13µM*
Cc1ccccc1Cn1cnc2c(cnn2C(C)(C)C)c1=O	0%	-5%	-19%	u	x	u
O=C(COC(=O)c1ccccc1Cl)NC(=O)NCc1ccccc1	24%	-1%	-17%	1%	-5%	8.2µM*
